# The full list was thinned out, with the strongest signals kept by preference.
# Assays:
# Test in all cases: glycan array binding signal (z-score within array); higher = stronger binding
# Conditions in all cases: glycan notation: IUPAC condensed, linker removed
# [1] = target: GlcNAc(a1-3)Gal(b1-4)GlcNAc
# How it was run: (§1)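 Glycan array data were curated from 3228 arrays in the Consortium for Functional Glycomics database and kept only where the protein sequence was available. Glycan names were converted to IUPAC-condensed notation, and columns mapping to the same glycan were averaged. The binding signal is a within-array Z-score, averaged across arrays of the same protein sequence at different concentrations or buffers and across linkers. Negative Z-scores can be read as non-binding.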
# [2] = target: GlcNAc(a1-4)Gal(b1-4)GlcNAc(b1-3)Gal(b1-4)[Fuc(a1-3)]GlcNAc(b1-3)Gal(b1-4)[Fuc(a1-3)]GlcNAc
# How it was run: as §1
# [3] = target: GlcNAc(b1-2)Man(a1-3)[GlcNAc(b1-4)][GlcNAc(b1-2)Man(a1-6)]Man(b1-4)GlcNAc(b1-4)[Fuc(a1-6)]GlcNAc
# How it was run: as §1
# [4] = target: GlcNAc(b1-2)[GlcNAc(b1-4)]Man(a1-3)[GlcNAc(b1-4)][GlcNAc(b1-2)Man(a1-6)]Man(b1-4)GlcNAc(b1-4)GlcNAc
# How it was run: as §1
# [5] = target: Man(a1-2)Man(a1-2)Man(a1-6)[Man(a1-3)]Man
# How it was run: as §1
# Man(a1-3)[Man(a1-6)]Man = target: Man(a1-3)[Man(a1-6)]Man
# How it was run: as §1
# [6] = target: Man(a1-3)[Man(a1-6)]Man(a1-6)[Man(a1-3)]Man(b1-4)GlcNAc(b1-4)GlcNAc
# How it was run: as §1
# Neu5Ac(a2-3)Gal = target: Neu5Ac(a2-3)Gal
# How it was run: as §1
# [7] = target: Neu5Ac(a2-3)Gal(b1-3)GalNAc
# How it was run: as §1
# [8] = target: Neu5Ac(a2-3)Gal(b1-3)GalNAc(b1-4)[Neu5Ac(a2-3)]Gal(b1-4)Glc
# How it was run: as §1
# [9] = target: Neu5Ac(a2-3)Gal(b1-3)GlcNAc(b1-3)GalNAc
# How it was run: as §1
# [10] = target: Neu5Ac(a2-3)Gal(b1-3)GlcNAc(b1-6)GalNAc
# How it was run: as §1
# Neu5Ac(a2-3)Gal(b1-4)Glc = target: Neu5Ac(a2-3)Gal(b1-4)Glc
# How it was run: as §1
# [11] = target: Neu5Ac(a2-3)Gal(b1-4)GlcNAc(b1-6)[Gal(b1-3)]GalNAc
# How it was run: as §1
# [12] = target: Neu5Ac(a2-3)Gal(b1-4)GlcNAc(b1-6)[Neu5Ac(a2-3)Gal(b1-3)]GalNAc
# How it was run: as §1
# [13] = target: Neu5Ac(a2-3)Gal(b1-4)[Fuc(a1-3)]GlcNAc(b1-3)GalNAc
# How it was run: as §1
# [14] = target: Neu5Ac(a2-6)GalNAc(b1-4)GlcNAc
# How it was run: as §1
# [15] = target: Neu5Ac(a2-8)Neu5Ac(a2-3)Gal(b1-4)GlcNAc
# How it was run: as §1
# [16] = target: Neu5Ac(b2-6)Gal(b1-4)GlcNAc
# How it was run: as §1
# Neu5Ac(b2-6)GalNAc = target: Neu5Ac(b2-6)GalNAc
# How it was run: as §1
binder,measurement,setting,value
Thrombomodulin (Mus musculus) (protein) ALAKLQPTGSQCVEHECFALFQGPATFLDASQACQRLQGHLMTVRSSVAADVISLLLSQSSMDLGPWIGLQLPQGCDDPVHLGPLRGFQWVTGDNHTSYSRWARPNDQTAPLCGPLCVTVSTATEAAPGEPAWEEKPCETETQGFLCEFYFTASC,glycan array binding signal (z-score),[1],-0.129
same,glycan array binding signal (z-score),[2],0.047
same,glycan array binding signal (z-score),[3],-0.052
same,glycan array binding signal (z-score),[4],1.03
same,glycan array binding signal (z-score),[5],-0.278
same,glycan array binding signal (z-score),Man(a1-3)[Man(a1-6)]Man,0.154
same,glycan array binding signal (z-score),[6],-0.262
same,glycan array binding signal (z-score),Neu5Ac(a2-3)Gal,-0.273
same,glycan array binding signal (z-score),[7],1.07
same,glycan array binding signal (z-score),[8],-0.4
same,glycan array binding signal (z-score),[9],-0.354
same,glycan array binding signal (z-score),[10],0.614
same,glycan array binding signal (z-score),Neu5Ac(a2-3)Gal(b1-4)Glc,2.91
same,glycan array binding signal (z-score),[11],-0.321
same,glycan array binding signal (z-score),[12],-0.43
same,glycan array binding signal (z-score),[13],0.695
same,glycan array binding signal (z-score),[14],-0.193
same,glycan array binding signal (z-score),[15],-0.54
same,glycan array binding signal (z-score),[16],-0.139
same,glycan array binding signal (z-score),Neu5Ac(b2-6)GalNAc,-0.216
